# Measured values taken from PubChem BioAssay (NCATS).
# Results filed as inconclusive are left out. Where a call stands in place of a potency, no number is given. Active and inactive are the calls of the source. Unless noted, calls follow the shape of the dose curve; as a rule, active = well fitted curve in the direction sought with a large enough effect; inconclusive = small, poorly fitted or top-dose-only effect, or another doubt; inactive = no such curve, though single readings can be large; an effect the other way counts as inactive or inconclusive.
# Columns and labels:
# [1] = molecular target: Voltage-gated inwardly rectifying potassium channel KCNH2 (Homo sapiens) (UniProt Q12809); test: qHTS Assay for Small Molecule Inhibitors of the Human hERG Channel Activity (AID 588834); conditions: U2OS BacMam hERG, FluxOR thallium flux fluorescence; series mostly up to 46.1 µM;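 also: lower thallium flux fluorescence means stronger hERG block; nearly all actives have a fitted effect of over 50% in size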; also: potency is read from the fitted curve at half-maximal effect
# Summary of the method: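 hERG block measured as reduced thallium-dye (FluxOR) fluorescence after stimulation buffer addition, read over 2 min. Cells were hERG-BacMam-transduced U2OS exposed to compound ~10 min […]; concentration-response fitted with Hill equation for AC50.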
# [2] = molecular target: Glucagon-like peptide 1 receptor (Homo sapiens) (UniProt P43220); test: qHTS of GLP-1 Receptor Agonists: LOPAC Validation (AID 624148); conditions: GLP-1R agonist cell assay; series mostly up to 46.1 µM;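 also: higher luminescence signal means agonism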
# Summary of the method: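 HEK293 cells stably co-expressing GLP-1R and a cAMP-responsive luciferase reporter, plated 12 hours before compound, then incubated 4-6 hr at 37 deg C. Luminescence read 12 min after detection reagent.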
# [3] = qHTS of Trypanosoma Brucei Inhibitors: LOPAC Validation (AID 624147); conditions: purified enzyme assay, luminescence, 45 min; series mostly up to 57.5 µM
# Summary of the method: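 Activity of T. brucei pyruvate kinase was followed by Kinase-Glo Plus luminescence after the enzyme reacted 45 min at room temperature with 130 uM ADP (final) and substrate. Test compounds were added before ADP at multiple concentrations.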
# [4] = molecular target: Glutaminase kidney isoform, mitochondrial (Homo sapiens) (UniProt O94925); test: qHTS for Inhibitors of Glutaminase (GLS): LOPAC Validation (AID 624146); conditions: glutaminase enzyme activity inhibition; series mostly up to 46.1 µM; also: nearly all actives have a fitted effect of over 60% in size; also: potency is read from the fitted curve at half-maximal effect
# Summary of the method: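 Read-out is an Amplex red fluorescence increase coupled through glutamate oxidase and HRP, measured before and after 30 min room-temperature incubation. hKGA is in 45 mM KH2PO4 (pH 8.2) with 0.02% Tween-20; glutamine added as 1mM solution.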
# [5] = molecular target: Luciferin 4-monooxygenase (Photinus pyralis) (UniProt P08659); test: Biochemical firefly luciferase enzyme assay for NPC (AID 624030); also: nearly all actives have a fitted effect of over 70% in size; also: potency is read from the fitted curve at half-maximal effect; conditions: purified P. pyralis luciferase, luminescence, 5 min; series mostly up to 58.6 µM
# Summary of the method: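 Purified P. pyralis luciferase at 10 nM in 50 mM Tris Acetate (final), luminescence read within 5 minutes of enzyme addition to compounds. Activity normalised to PTC124 versus DMSO; concentration-response curves classed by r2, magnitude and activity.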
# [6] = S16 Schwann cell viability assay (CellTiter-Glo assay) (AID 624031); conditions: S16 rat Schwann cells viability, 24 h; series mostly up to 57.5 µM;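 also: native untransfected S16 rat Schwann cells; nearly all actives have a fitted effect of over 70% in size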
# Summary of the method: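 Counter-screen for cytotoxicity: parental S16 rat Schwann cells lacking the PMP22 reporters, treated 24 h with compound, viability from cellular ATP by CellTiter-Glo luminescence, normalized to DMSO (0%) and no-cell wells.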
# [7] = S16 Schwann cell PMP22 intronic element firefly luciferase assay (AID 624032); conditions: S16 rat Schwann cells, PMP22 element FLuc, 24 h; series mostly up to 57.5 µM; also: nearly all actives have a fitted effect of over 30% in size; also: potency is read from the fitted curve at half-maximal effect
# Summary of the method: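 Rat S16 Schwann cells stably carrying firefly luciferase driven by a PMP22 intronic element, in 10% FBS, treated 24 h at 37 C. ONE-Glo luminescence normalized to PTC124 control and DMSO (0%); curves classed by r2, magnitude and activity.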
# [8] = S16 Schwann cell PMP22 intronic element beta-lactamase assay (AID 624044; calls by dose curve; also: nearly all actives have a fitted effect of over 15% in size; also: potency is read from the fitted curve at half-maximal effect); conditions: S16 rat Schwann cells, PMP22 element beta-lactamase FRET, 24 h; series mostly up to 38.3 µM
# Summary of the method: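 Beta-lactamase reporter under a PMP22 intronic regulatory element in stable S16 rat Schwann cells; 24 h compound exposure. 460 nm blue signal normalized between DMSO (0%) and potassium clavulanate, with 535 nm FRET tracking viability; curves classed by r2 and response.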
# Glutaminase kidney isoform, mitochondrial (Homo sapiens), sequence (O94925 whole entry, looked up, canonical isoform): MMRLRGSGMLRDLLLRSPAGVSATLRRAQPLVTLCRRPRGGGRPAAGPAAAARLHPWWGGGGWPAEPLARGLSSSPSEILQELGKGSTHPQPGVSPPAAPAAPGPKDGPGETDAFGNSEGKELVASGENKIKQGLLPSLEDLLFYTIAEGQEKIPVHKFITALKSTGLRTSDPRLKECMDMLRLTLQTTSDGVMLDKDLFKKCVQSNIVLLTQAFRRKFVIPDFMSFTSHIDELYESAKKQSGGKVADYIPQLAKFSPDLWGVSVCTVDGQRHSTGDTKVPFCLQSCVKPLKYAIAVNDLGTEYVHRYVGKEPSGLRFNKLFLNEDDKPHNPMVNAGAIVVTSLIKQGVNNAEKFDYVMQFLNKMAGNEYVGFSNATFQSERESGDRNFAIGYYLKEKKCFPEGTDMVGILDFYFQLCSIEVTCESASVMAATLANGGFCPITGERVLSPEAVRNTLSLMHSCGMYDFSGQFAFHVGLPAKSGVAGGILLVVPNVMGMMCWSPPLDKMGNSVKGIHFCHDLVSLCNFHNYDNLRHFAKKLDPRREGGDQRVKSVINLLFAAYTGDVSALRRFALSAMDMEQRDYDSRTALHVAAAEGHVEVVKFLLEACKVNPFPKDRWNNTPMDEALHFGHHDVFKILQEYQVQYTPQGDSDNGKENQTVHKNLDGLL
# Voltage-gated inwardly rectifying potassium channel KCNH2 (Homo sapiens), sequence (Q12809 whole entry, looked up): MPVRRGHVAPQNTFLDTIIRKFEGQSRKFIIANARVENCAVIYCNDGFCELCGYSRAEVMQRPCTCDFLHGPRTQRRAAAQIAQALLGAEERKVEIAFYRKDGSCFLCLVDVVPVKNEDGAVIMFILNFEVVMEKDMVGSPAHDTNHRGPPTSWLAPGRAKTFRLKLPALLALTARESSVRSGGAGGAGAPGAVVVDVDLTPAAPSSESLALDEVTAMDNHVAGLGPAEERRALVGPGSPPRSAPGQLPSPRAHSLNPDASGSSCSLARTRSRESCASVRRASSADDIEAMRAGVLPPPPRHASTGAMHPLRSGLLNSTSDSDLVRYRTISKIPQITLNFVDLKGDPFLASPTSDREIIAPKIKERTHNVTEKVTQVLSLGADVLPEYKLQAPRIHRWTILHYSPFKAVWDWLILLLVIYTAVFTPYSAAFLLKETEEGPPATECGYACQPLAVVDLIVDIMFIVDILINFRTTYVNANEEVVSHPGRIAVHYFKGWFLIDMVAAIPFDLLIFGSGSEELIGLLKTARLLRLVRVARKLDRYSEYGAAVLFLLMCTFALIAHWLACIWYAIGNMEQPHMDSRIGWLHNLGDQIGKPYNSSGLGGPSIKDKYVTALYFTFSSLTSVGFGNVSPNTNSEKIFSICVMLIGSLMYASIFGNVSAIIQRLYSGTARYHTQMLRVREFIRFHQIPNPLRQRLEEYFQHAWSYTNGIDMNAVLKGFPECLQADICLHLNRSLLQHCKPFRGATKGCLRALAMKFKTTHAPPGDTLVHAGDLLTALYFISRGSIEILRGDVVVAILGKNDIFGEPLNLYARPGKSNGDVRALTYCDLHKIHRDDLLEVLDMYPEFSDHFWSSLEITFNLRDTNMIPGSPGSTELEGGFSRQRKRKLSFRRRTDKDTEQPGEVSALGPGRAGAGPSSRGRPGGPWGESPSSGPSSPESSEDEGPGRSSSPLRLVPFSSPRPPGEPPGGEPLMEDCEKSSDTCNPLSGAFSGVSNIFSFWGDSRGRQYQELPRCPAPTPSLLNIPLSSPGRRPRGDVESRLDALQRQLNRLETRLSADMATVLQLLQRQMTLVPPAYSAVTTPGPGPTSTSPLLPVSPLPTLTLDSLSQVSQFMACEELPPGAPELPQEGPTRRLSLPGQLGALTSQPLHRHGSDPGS
# Glucagon-like peptide 1 receptor (Homo sapiens), sequence (P43220 whole entry, looked up): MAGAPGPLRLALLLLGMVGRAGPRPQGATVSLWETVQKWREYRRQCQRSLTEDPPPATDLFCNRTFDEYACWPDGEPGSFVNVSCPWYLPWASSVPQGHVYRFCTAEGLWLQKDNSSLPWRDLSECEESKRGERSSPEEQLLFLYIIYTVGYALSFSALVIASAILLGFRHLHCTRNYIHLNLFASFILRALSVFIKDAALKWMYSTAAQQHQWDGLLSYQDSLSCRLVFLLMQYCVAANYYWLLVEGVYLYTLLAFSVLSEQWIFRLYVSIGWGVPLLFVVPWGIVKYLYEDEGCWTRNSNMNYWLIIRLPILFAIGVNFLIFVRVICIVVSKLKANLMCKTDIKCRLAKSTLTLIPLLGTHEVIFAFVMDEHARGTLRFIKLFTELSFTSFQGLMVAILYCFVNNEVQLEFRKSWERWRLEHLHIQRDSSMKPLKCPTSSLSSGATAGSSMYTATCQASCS
# Luciferin 4-monooxygenase (Photinus pyralis), sequence (P08659 whole entry, looked up): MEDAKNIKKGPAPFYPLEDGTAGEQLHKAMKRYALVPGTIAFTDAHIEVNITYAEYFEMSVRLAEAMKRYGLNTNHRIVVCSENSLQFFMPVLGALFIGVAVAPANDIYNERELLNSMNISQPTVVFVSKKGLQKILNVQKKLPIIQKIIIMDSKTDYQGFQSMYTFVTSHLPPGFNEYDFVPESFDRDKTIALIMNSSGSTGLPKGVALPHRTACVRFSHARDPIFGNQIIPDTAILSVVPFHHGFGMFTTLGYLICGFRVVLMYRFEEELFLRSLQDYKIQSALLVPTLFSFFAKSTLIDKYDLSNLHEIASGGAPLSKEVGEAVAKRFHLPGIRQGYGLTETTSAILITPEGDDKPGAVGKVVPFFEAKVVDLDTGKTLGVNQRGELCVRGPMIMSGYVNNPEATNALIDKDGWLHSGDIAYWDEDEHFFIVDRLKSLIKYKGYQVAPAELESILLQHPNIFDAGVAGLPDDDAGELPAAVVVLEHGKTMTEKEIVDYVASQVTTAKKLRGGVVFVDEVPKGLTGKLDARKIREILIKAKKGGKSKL
compound,measurement,setting,value
NNC(=O)c1ccc(O)cc1,Potency,[1],inactive
same,outcome,[2],inactive
C[N+]1(C)CCOC(O)(c2ccc(-c3ccc(C4(O)C[N+](C)(C)CCO4)cc3)cc2)C1 (configuration not stated),Potency,[1],inactive
same,Potency,[3],inactive
same,outcome,[2],inactive
CC(N)Cc1c[nH]c2ccc(OCc3cccs3)cc12 (configuration not stated),Potency,[1],2.82 µM (active)
same,Potency,[4],inactive
same,outcome,[2],inactive
CP(=O)(O)C1=CCNCC1,Potency,[1],inactive
same,Potency,[4],inactive
same,outcome,[2],inactive
NCCc1c[nH]c2ccc(C(N)=O)cc12,Potency,[1],inactive
same,Potency,[4],inactive
same,outcome,[2],inactive
Ic1ccccc1CNC1C2CCN(CC2)C1C(c1ccccc1)c1ccccc1 (configuration not stated),Potency,[1],1 µM (active)
same,Potency,[4],inactive
same,outcome,[2],inactive
CN(N=O)c1cc(O)ccc1O,Potency,[1],inactive
same,Potency,[4],1.78 µM (active)
same,outcome,[2],inactive
NC(=O)COc1c(F)cc(SCCNS(=O)(=O)c2ccccc2)cc1F,Potency,[1],inactive
same,Potency,[4],inactive
same,outcome,[2],inactive
NC(Cc1cc(O)c(O)cc1O)C(=O)O (configuration not stated),Potency,[1],inactive
same,Potency,[4],inactive
same,outcome,[2],inactive
NC(N)=Nc1ccc2[nH]c3c(c2c1)C[C@@]1(O)[C@H]2Cc4ccc(O)c5c4[C@@]1(CCN2CC1CC1)[C@H]3O5,Potency,[1],inactive
same,Potency,[3],inactive
C[N+](C)(C)CC#CCOC(=O)Nc1cccc(Cl)c1,Potency,[1],inactive
same,Potency,[4],inactive
same,outcome,[2],inactive
CC(N)Cc1c[nH]c2ccc(O)cc12 (configuration not stated),Potency,[1],inactive
same,Potency,[4],0.794 µM (active)
same,outcome,[2],inactive
C/C(O)=C(\C#N)C(=O)Nc1cc(Br)ccc1Br,Potency,[1],inactive
same,Potency,[4],inactive
same,outcome,[2],inactive
COc1ccc2c(c1)C13CCCCC1C(C2)N(C)CC3 (configuration not stated),Potency,[1],inactive
same,Potency,[4],inactive
same,outcome,[2],inactive
C[Se]C[C@H](N)C(=O)O,Potency,[1],inactive
same,Potency,[4],inactive
same,outcome,[2],inactive
Oc1ccc2c3c1O[C@H]1c4[nH]c5ccccc5c4C[C@@]4(O)C(C2)N(CC2CC2)CCC314 (some centres not stated),Potency,[1],0.794 µM (active)
same,outcome,[2],inactive
NC(=O)c1cc(N2CC2)c([N+](=O)[O-])cc1[N+](=O)[O-],Potency,[1],inactive
same,Potency,[4],inactive
same,outcome,[2],inactive
O=S1(=O)N(CCN2CC=C(c3c[nH]c4cc(F)ccc34)CC2)c2cccc3c2N1CCC3,Potency,[1],7.08 µM (active)
same,Potency,[3],inactive
same,outcome,[2],inactive
CCCN(CCC)[C@H]1CCc2c(F)ccc(O)c2C1,Potency,[1],7.08 µM (active)
same,outcome,[2],inactive
O=C(NC(=O)c1c(F)cccc1F)Nc1ccc(Cl)c(Oc2ncc(C(F)(F)F)cc2Cl)c1,Potency,[5],inactive
same,Potency,[6],inactive
same,Potency,[7],inactive
same,Potency,[8],inactive
Cc1[nH]c2ccc(O)cc2c1CCN,Potency,[1],inactive
same,Potency,[3],inactive
same,outcome,[2],inactive
NC(N)=NOCC[C@H](N)C(=O)O,Potency,[1],inactive
same,outcome,[2],inactive
COc1ccc2[nH]c3c(c2c1)CCNC3,Potency,[1],inactive
same,Potency,[3],inactive
same,outcome,[2],inactive
CC(=O)O[C@H]1CC[C@H]2[C@@H]3CCC4=CC(=O)CCC4=C3C=C[C@]12C,Potency,[5],inactive
same,Potency,[6],inactive
same,Potency,[7],8.09 µM (active)
same,Potency,[8],inactive
Clc1cc(I)cc(Cl)c1NC1=NCCN1,Potency,[1],inactive
same,Potency,[4],inactive
same,outcome,[2],inactive
CN(N=O)c1ccc(O)c(O)c1,Potency,[1],inactive
same,Potency,[4],inactive
same,outcome,[2],inactive
NC(=O)c1ccc(OCC(O)CN2CC=C(c3ccc(F)cc3)CC2)cc1 (configuration not stated),Potency,[1],7.94 µM (active)
same,Potency,[4],inactive
same,outcome,[2],inactive
[Cl][Pt][Cl],Potency,[5],inactive
O=[N+]([O-])c1cc(O)c(O)c([N+](=O)[O-])c1,Potency,[1],inactive
same,Potency,[4],12.6 µM (active)
same,outcome,[2],inactive
Oc1cccc[c]1[Hg][Cl],Potency,[5],10.2 µM (active)
same,Potency,[7],0.642 µM (active)
same,Potency,[8],4.46 µM (active)
O=C(CCl)c1ccc(Oc2ccc(C(=O)CCl)cc2)cc1,Potency,[7],inactive
same,Potency,[8],inactive
O=C1CCCCC1CN1CCCCC1 (configuration not stated),Potency,[5],inactive
same,Potency,[6],inactive
same,Potency,[8],inactive
Nc1ccc(CCN2CCN(c3cccc(C(F)(F)F)c3)CC2)cc1,Potency,[4],inactive
same,Potency,[3],inactive
same,outcome,[2],inactive
c1ccc2cc(CC3=NCCN3)ccc2c1,Potency,[5],inactive
same,Potency,[6],inactive
same,Potency,[7],inactive
same,Potency,[8],inactive
same,Potency,[4],inactive
same,outcome,[2],inactive
CN1CC[C@@]2(C)c3cc(OC(=O)Nc4ccccc4)ccc3N(C)[C@@H]12,Potency,[4],1.12 µM (active)
same,Potency,[3],inactive
same,outcome,[2],inactive
CCCN1CCC[C@@H](c2cccc(O)c2)C1,Potency,[4],inactive
same,Potency,[3],inactive
same,outcome,[2],inactive
CC(=O)OCC1=C(C(=O)O)N2C(=O)[C@@H](NC(=O)CCC[C@@H](N)C(=O)O)[C@H]2SC1,Potency,[4],inactive
same,Potency,[3],inactive
same,outcome,[2],inactive
CC1CCC(C(C)C)C(OC(=O)c2ccccc2N)C1 (configuration not stated),Potency,[5],inactive
same,Potency,[7],inactive
same,Potency,[8],inactive
Clc1ccc(C2(Cn3cncn3)OCCO2)c(Cl)c1,Potency,[5],inactive
same,Potency,[6],inactive
same,Potency,[8],inactive
CN(C(=O)Cc1ccc(Cl)c(Cl)c1)C(CN1CCCC1)c1cccc(OCC(=O)O)c1 (configuration not stated),Potency,[4],inactive
same,Potency,[3],inactive
same,outcome,[2],inactive
